Only some compounds are listed: those with a hit (about 32% of all), similar ones and a draw of the others.
CYP2C9 act – human CYP2C9 activators, primary screen, biochemical, luminescence. Cytochrome P450 2C9 (Homo sapiens), P11712. recombinant CYP2C9, luciferin-H conversion; active compounds read high; factor 1 = untreated enzyme, 0 = blocked. activation factor at 5 µM. hit rate 1.4% among 96,000;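 active = activation factor of 2 or more for CYP2C9 at a 5 µM dose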
Target sequence (P11712 whole entry, looked up): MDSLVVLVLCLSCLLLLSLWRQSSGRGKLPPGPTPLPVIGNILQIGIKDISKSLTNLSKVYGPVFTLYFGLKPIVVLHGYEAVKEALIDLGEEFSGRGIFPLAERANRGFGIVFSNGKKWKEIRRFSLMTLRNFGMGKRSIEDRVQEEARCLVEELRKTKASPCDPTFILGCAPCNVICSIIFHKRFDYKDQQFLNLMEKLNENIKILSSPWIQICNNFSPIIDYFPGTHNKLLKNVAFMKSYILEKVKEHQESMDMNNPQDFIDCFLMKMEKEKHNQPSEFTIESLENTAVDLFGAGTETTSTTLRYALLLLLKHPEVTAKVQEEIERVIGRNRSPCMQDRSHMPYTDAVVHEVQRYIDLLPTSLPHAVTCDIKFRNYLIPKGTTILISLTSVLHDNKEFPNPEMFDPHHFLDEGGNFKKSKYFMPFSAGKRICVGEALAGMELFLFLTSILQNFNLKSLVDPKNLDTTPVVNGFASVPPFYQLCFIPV
CYP2C19 activ – human CYP2C19 activators, primary screen, biochemical, luminescence; 96,000 tested, under 10 active; recombinant CYP2C19, luciferin-H EGE luminescence; active compounds read high; 0 = fully inhibited enzyme, 1 = untreated enzyme; AID 1025, 2008; activation factor at 5 µM;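 active = activation factor of at least 2 at 5 µM in the primary screen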
CYP2C9 inhib – blockers of cytochrome P450 2C9 activity – biochemical, luminescence, ADME assay, primary screen. CYP2C9 Supersomes, luciferin-H conversion. P11712. inhibition, % at 5 µM. hit rate 20% among 96,000;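 active = blocking of liver enzyme CYP2C9 beyond about 50% at 5 µM, limit read from the data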
PostGolgi yeast – phenotypic screen on post-Golgi transport, primary screen | post-Golgi transport phenotypic cell assay | inhibition, % at 10 µM | hit rate 0.9% among 98,000;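 note: yeast cells grown in 1536-well plates; yeast grown about 18 h at 30C before absorbance read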
CYP2C19 inhib – blockers of cytochrome P450 2C19 activity – biochemical, luminescence, ADME assay, primary screen; AID 778, 2007; CYP2C19 Supersomes, luciferin-H EGE luminescence, 30 min; inhibition, % at 5 µM; P33261; hit rate 21% among 96,000;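 active = CYP2C19 inhibition above a set limit at 5 µM in the primary screen, cut at about 50% in these data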
PostGolgi ctrl – growth inhibition of yeast control strain, primary screen, counter-screen for post-Golgi transport modulator project | efflux-deficient yeast background strain, growth absorbance A615, 16 h | inhibition, % at 10 µM | hit rate 5% among 98,000
Numbers stand for hits; - = inactive; . = no result shown. Cut-off read from the data, not from the text of the source, unless noted: active = inhibition above about 30%; inactive = the rest.

SMILES	CYP2C9 act	CYP2C19 activ	CYP2C9 inhib	PostGolgi yeast	CYP2C19 inhib	PostGolgi ctrl
O=C(c1cnn2c1NC(c1ccco1)CC2C(F)(F)F)N1CCN(c2cccc(Cl)c2)CC1 (stereo unspecified)	-	-	75	-	81	65
O=c1c2ccccc2nnn1CSc1nc2ccccc2c(=O)n1Cc1ccco1	-	-	-	.	-	.
COc1ccc(C(=O)O)cc1S(=O)(=O)NCCCN1CCCC1=O	-	-	-	-	-	-
Nc1nc(SCC(=O)Nc2ccccc2Sc2ccc(Cl)cc2)n[nH]1	-	-	98.8	-	100.4	-
c1ccc(CC2CCN(C3=Nc4cccc5cccc3c45)CC2)cc1	-	-	-	-	86.7	-
CCN(C(=O)CSc1nc2nc(C)cc(C)n2n1)c1ccccc1	-	-	-	-	-	-
C=CCSc1nc(N)c2c(C)c(C)sc2n1	-	-	58	-	88	-
O=C(NCc1nc2ccccc2[nH]1)c1cccs1	-	-	-	-	-	-
CCOc1cc(N2CCOCC2)c(OCC)cc1NC(=O)COc1ncnc2ccc(Br)cc12	-	-	-	-	-	-
O=C(NCc1ccco1)c1cc2nc(-c3ccc4c(c3)OCO4)cc(C(F)(F)F)n2n1	-	-	83	-	77	-
CC(C)NS(=O)(=O)c1ccc(OCC(=O)Nc2ccc(F)cc2F)cc1	-	-	50.2	-	-	-
COC(=O)NCC(c1cccnc1)N1CCN(c2ccccc2OC)CC1 (stereo unspecified)	-	-	-	-	-	-
CC(=O)N(C(C)=O)C1=C(C#N)C2(CCCCC2)Cc2ccccc21	-	-	-	-	-	-
Cc1ccc(OCC(=O)NCC(=O)n2nc(C)cc2C)cc1	2.3	-	-	-	-	-
O=C(Cn1nc(C(F)F)cc1C(F)F)NNC(=S)Nc1ccc(Cl)cc1	-	-	71	-	-	-
Clc1ccccc1CSc1snnc1-c1ccccc1	-	-	-	-	-	-
COc1cccc(OCCCCN2CC(C)OC(C)C2)c1 (stereo unspecified)	-	-	-	85.8	-	43.2
Cc1ccsc1C1C=C(c2cccc(Br)c2)Nc2ncnn21 (stereo unspecified)	-	-	62	-	62	37
CC(=O)c1ccc(OCCCN2CCCCC2)cc1	-	-	69	-	66	-
CCOC(=O)N1CCN(C(=O)c2oc3ccc(S(=O)(=O)N4CCOCC4)cc3c2C)CC1	-	-	75	-	55	-
CC(Oc1ccccc1Br)C(=O)N1CCc2ccccc21 (stereo unspecified)	-	-	-	-	-	-
CCOC(=O)C(NC(=O)Nc1ncccn1)(Oc1ccccc1)C(F)(F)F (stereo unspecified)	-	-	-	-	-	32
CCSc1nnc(NC(=O)c2ccco2)s1	-	-	-	-	-	-
FC(F)(F)c1ccc(-n2ccnc2)nc1	-	-	-	-	52	-
Cc1nc2sc3c(c2c2nnc(SCC(=O)NCc4ccco4)n12)CCCC3	-	-	72	-	98	-
SMILES	CYP2C9 act	CYP2C19 activ	CYP2C9 inhib	PostGolgi yeast	CYP2C19 inhib	PostGolgi ctrl
COc1ccc(CNc2nc3nc(-c4ccccc4)cc(=O)n3[nH]2)cc1OC	-	-	-	-	-	-
CC1(C)CC(=O)C2=C(C1)OC(=O)C2(NC(=O)c1cccs1)C(F)(F)F (stereo unspecified)	-	-	55.8	-	-	-
Cc1ccc2nc(NC(=O)CNS(=O)(=O)c3ccc(Br)s3)sc2c1	-	-	62.8	-	-	-
Cc1ccc(NC(=O)C(C)Sc2nnc(-c3cccnc3)n2-c2ccccc2)cc1 (stereo unspecified)	-	-	-	-	-	-
O=C(CSc1nnc(-c2ccco2)n1Cc1ccccc1)c1ccccc1	-	-	87	-	93	-
C=CCOC(=O)c1ccc(-n2cncn2)nc1	-	-	-	-	80	-
O=S(=O)(Nc1ccc(-c2nc3ccccc3o2)cc1)c1ccccc1	-	-	97	-	80	39
Cc1ccc(C(=O)Oc2ccccc2N2C(=O)C3CCC(C)CC3C2=O)cc1 (stereo unspecified)	-	-	58	-	54	-
O=C(CSc1ccc2nnc(-c3ccc(Cl)cc3)n2n1)N1CCc2ccccc21	-	-	85.1	-	-	-
COc1ccc(Cc2nc(C(=O)Nc3ccc(Cl)cc3)cs2)cc1	-	-	90	-	83	38
CCOC(=O)c1ccc2ncc(C(=O)OCC)c(NCc3ccco3)c2c1	-	-	56	-	-	-
Cc1ccccc1NC(=O)CSC(N)=O	-	-	-	-	-	-
CCC(=O)NS(=O)(=O)c1cccnc1Nc1ccccc1Cl	-	-	69.1	-	-	-
Nc1c(-c2ccccc2)cnn1-c1cccc([N+](=O)[O-])c1	-	-	-	-	-	-
CCOc1ccc2nc(NC(=O)C(CC)Sc3nc(C)cc(=O)[nH]3)sc2c1 (stereo unspecified)	-	-	68	-	-	-
Clc1cccc(Cl)c1CSc1nnc(CN2CCOCC2)n1-c1ccccc1	-	-	-	-	-	-
Cc1ccc(CNC(=O)/C(C#N)=C/c2ccc(C)s2)cc1	-	-	-	-	-	-
CN(Cc1ccccc1)C(=O)CNC(=O)Cn1cnc2ccccc2c1=O	-	-	-	-	-	-
CCOC(=O)/C(C#N)=C/c1ccc(OCC(=O)Nc2ccc(OC)cc2)c(OC)c1	-	-	59	-	-	-
Cc1ccc(C)c(-n2c(CNc3ccc(F)cc3)nnc2SCC(N)=O)c1	-	-	-	-	-	-
Cc1nnc(SCC(=O)N2CCCCC2)s1	.	.	.	-	.	-
C=C(C)CN=c1scc(C)n1/N=C/c1ccco1	-	-	-	-	87.6	-
Brc1ccc(NC2=Nc3ccccc3CC2)cc1	-	-	-	-	52.3	-
CN(C)C(=O)N1CCC(C(=O)NCc2ccc(F)cc2)CC1	-	-	-	-	-	-
CCCCNC(=O)OCC(CC)NC(=O)OCC(C)C (stereo unspecified)	-	-	-	-	-	-
O=[N+]([O-])c1cccc(S(=O)(=O)N2CCC(c3nc(-c4ccncc4)no3)CC2)c1	-	-	60	-	-	-
